Values joined by “and” are separate entries in the source; they are usually repeats but may differ in a detail not shown here. Equal values may be shown once. Active and inactive are the calls of the source. Rule as the data show it, unless noted: active = inhibition above about 80%; inactive = the rest.
What was measured:
F380Y = experiment: modulators of BK channel variants, profiling panel, selectivity assay, cell-based, U2OS BacMam, thallium flux, beta subunits (AID 1259406;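 active = thallium flux through the channel raised or lowered by more than 3 SD from vehicle-only wells, actives on both sides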;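 also: initial slope of Thallos dye fluorescence rise after thallium is added; log ratio against the mean of 0.3% DMSO vehicle wells on the same plate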); settings: at 30 µM
F380Y/beta1 = experiment: as above; settings: at 30 µM
[1] = UWB1.289 ovarian carcinoma cell growth inhibition, synergistic combos for chromothripsis tumors, BGB or cisplatin combos (AID 1671456); settings: UWB1.289 ovarian carcinoma cells, stronger effect = higher value;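 also: cells exposed to compound for four days; 0% = vehicle DMSO and 100% = killing by high DMSO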
[2] = LFS_MB_2R medulloblastoma cell growth inhibition, synergistic combos for chromothripsis tumors, cisplatin combos (AID 1671457); settings: LFS_MB_2R medulloblastoma cells, stronger effect = higher value;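 also: cells exposed to compound for four days before readout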
[3] = MDA-MB-436 breast carcinoma cell growth inhibition, synergistic combos for chromothripsis tumors, BGB or cisplatin combos (AID 1671458; call rule not given here;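 also: cells exposed for 96 hours; 0% = vehicle DMSO and 100% = killing by high DMSO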); settings: MDA-MB-436 breast carcinoma growth inhibition, drug combinations, stronger effect = higher value
[4] = UWB1.289_BRCA1 ovarian cancer growth, cell-based, BGB or cisplatin combinations (AID 1671459); settings: UWB1.289 BRCA1 ovarian carcinoma, drug combinations, stronger effect = higher value
[5] = human astrocyte viability loss, single and combined drugs, cytotoxicity control for chromothriptic childhood tumor combination screen, cell-based, BGB or cisplatin IC20 combos (AID 1671460); settings: Human astrocytes, drug combinations, stronger effect = higher value;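 also: cells exposed to compounds for 96 hours before viability readout; 0% = vehicle and 100% = killing control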
[6] = growth inhibition of BT084 medulloblastoma cells, cell-based, ICGC_MB145, cisplatin and BGB IC40 combos (AID 1671461); settings: drug combinations, stronger effect = higher value;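 also: cells exposed to drugs for 96 hours; 0% = vehicle DMSO and 100% = high DMSO full killing control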
[7] = growth inhibition of RCMB18 medulloblastoma cells, cell-based, cisplatin and BGB IC40 combos (AID 1671462); settings: stronger effect = higher value;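 also: cells exposed to compound for four days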
[8] = growth inhibition of CRL1545 osteosarcoma cells, cell-based, cisplatin and BGB IC20 combos (AID 1671464); settings: stronger effect = higher value;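 also: cells exposed to compound for 96 hours before readout; 0% = vehicle DMSO and 100% = high DMSO killing control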
[9] = measured here: inhibition with BGB combination, at 0.05 µM
[10] = measured here: inhibition with cisplatin combination, at 0.05 µM
[11] = measured here: combination with cisplatin, at 0.5 µM
[12] = measured here: combination with cisplatin, at 5 µM
[13] = measured here: BGB combination, at 0.5 µM
[14] = measured here: BGB combination, at 5 µM
[15] = measured here: cisplatin combination, at 0.5 µM
[16] = measured here: cisplatin combination, at 5 µM
[17] = BGB combination, concentration series, at 5 µM
[18] = cisplatin combination, concentration series, at 5 µM
[19] = measured here: combo with BGB IC20, at 0.5 µM
[20] = measured here: combo with cisplatin IC20, at 0.5 µM
[21] = cisplatin combination, at 0.5 µM
[22] = measured here: BGB IC40 combination 0.05 uM, at 0.05 µM
[23] = measured here: BGB IC40 combination, at 0.05 µM
[24] = measured here: with BGB IC20 combination, at 0.5 µM
[25] = measured here: with cisplatin IC20 combination, at 0.5 µM

CC(=O)NS(=O)(=O)c1ccc(N)cc1
log fold change Tl+ flux (F380Y): -0.0156 (inactive)
log fold change Tl+ flux (F380Y/beta1): 0.00907 (inactive)

CN(C)c1ccc(C(=C2C=CC(=[N+](C)C)C=C2)c2ccc(N(C)C)cc2)cc1
inhibition ([1]; at 0.5 µM): 68.6% (inactive)
inhibition [1, 9]: -11.5%
inhibition [1, 10]: 0.874%
inhibition ([2]; at 0.5 µM): 55.4% (inactive)
inhibition [2, 11]: 59.1%
inhibition [2, 12]: 89.4%
inhibition ([3]; at 0.5 µM): 80.4% (active)
inhibition [3, 13]: 73.7%
inhibition [3, 14]: 97.1%
inhibition [3, 15]: 80.1%
inhibition [3, 16]: 98.7%
inhibition [4, 17]: 105%
inhibition ([4]; at 0.5 µM): 71.7% (inactive)
inhibition [4, 18]: 110%
inhibition ([5]; at 0.5 µM): 67.2% (inactive)
inhibition [5, 19]: 65.8%
inhibition [5, 20]: 54.6%
inhibition ([6]; at 0.5 µM): 70.2% (inactive)
inhibition [6, 21]: 82.8%
inhibition ([6]; cisplatin combination, at 5 µM): 101%
inhibition [6, 22]: -10.9%
inhibition ([6]; single agent, at 5 µM): 103%
inhibition ([7]; at 0.5 µM): 64.4% (inactive)
inhibition ([7]; cisplatin combo, at 5 µM): 97.3%
inhibition [7, 23]: 11.2%
inhibition [7, 11]: 59.9%
inhibition ([7]; single agent, at 5 µM): 94.1%
inhibition ([8]; at 0.5 µM): 99.5% (active)
inhibition [8, 24]: 99.4%
inhibition [8, 25]: 99.5%
inhibition ([8]; single agent, at 0.05 µM): 17.4%
inhibition ([8]; single agent, at 5 µM): 99.6%

Nc1nc(=S)c2[nH]cnc2[nH]1
inhibition ([1]; at 0.5 µM): 63.1% (inactive)
inhibition [1, 9]: -17.4%
inhibition [1, 10]: -1.37%
inhibition ([2]; at 0.5 µM): -15.5% (inactive)
inhibition [2, 11]: -18.2%
inhibition [2, 12]: -6.5%
inhibition ([3]; at 0.5 µM): 15.1% (inactive)
inhibition [3, 13]: 4.09%
inhibition [3, 14]: 52.8%
inhibition [3, 15]: 11.9%
inhibition [3, 16]: 66.7%
inhibition [4, 17]: 113%
inhibition ([4]; at 0.5 µM): 63.6% (inactive)
inhibition [4, 18]: 110%
inhibition ([5]; at 0.5 µM): 4.77% (inactive)
inhibition [5, 19]: -3.14%
inhibition [5, 20]: 8.25%
inhibition ([6]; at 0.5 µM): -17.7% (inactive)
inhibition [6, 21]: -11.9%
inhibition ([6]; cisplatin combination, at 5 µM): 0.406%
inhibition [6, 22]: 0.063%
inhibition ([6]; single agent, at 5 µM): 26.6%
inhibition ([7]; at 0.5 µM): -16.7% (inactive)
inhibition ([7]; cisplatin combo, at 5 µM): -5.08%
inhibition [7, 23]: -23.1%
inhibition [7, 11]: 12.6%
inhibition ([7]; single agent, at 5 µM): -10.3%
inhibition ([8]; at 0.5 µM): -1.16% (inactive)
inhibition [8, 24]: -1.16%
inhibition [8, 25]: -1.16%
inhibition ([8]; single agent, at 0.05 µM): -14.2%
inhibition ([8]; single agent, at 5 µM): 77.7%

CCn1cc(C(=O)O)c(=O)c2cc(F)c(N3CCNC(C)C3)c(F)c21 (stereo not drawn)
inhibition ([1]; at 0.5 µM): -5.87% (inactive) and 3.27% (inactive)
inhibition [1, 9]: -15.8% and -6.81%
inhibition [1, 10]: -31.3% and -16.8%
inhibition ([2]; at 0.5 µM): -11.7% (inactive) and -17.4% (inactive)
inhibition [2, 11]: -16.5% and -22.2%
inhibition [2, 12]: -74.9% and -58.2%
inhibition ([3]; at 0.5 µM): -41.7% (inactive) and -18.1% (inactive)
inhibition [3, 13]: -27.8% and -13.8%
inhibition [3, 14]: -28.2% and -9.38%
inhibition [3, 15]: -66.9% and -25.1%
inhibition [3, 16]: -19.8% and -29.7%
inhibition [4, 17]: -32.2% and -2.47%
inhibition ([4]; at 0.5 µM): -9.31% (inactive) and 2.01% (inactive)
inhibition [4, 18]: -6.73% and 11.3%
inhibition ([5]; at 0.5 µM): -10.6% (inactive) and 4.2% (inactive)
inhibition [5, 19]: -11.6% and -0.829%
inhibition [5, 20]: -24.3% and -1.68%
inhibition ([6]; at 0.5 µM): -29.5% (inactive) and -34.2% (inactive)
inhibition [6, 21]: -4.32% and -19.8%
inhibition ([6]; cisplatin combination, at 5 µM): -10.2% and -20.4%
inhibition [6, 22]: -19.8% and -12.4%
inhibition ([6]; single agent, at 5 µM): -14.7% and -12.9%
inhibition ([7]; at 0.5 µM): -20.2% (inactive) and -5.16% (inactive)
inhibition ([7]; cisplatin combo, at 5 µM): -24.3% and 18.4%
inhibition [7, 23]: -16.8% and -25.7%
inhibition [7, 11]: -27.2% and 7.44%
inhibition ([7]; single agent, at 5 µM): -21.5% and -4.86%
inhibition ([8]; at 0.5 µM): -53.2% (inactive) and 15% (inactive)
inhibition [8, 24]: -48% and 1.95%
inhibition [8, 25]: -59.3% and 19.8%
inhibition ([8]; single agent, at 0.05 µM): -84.2% and 11.3%
inhibition ([8]; single agent, at 5 µM): -56% and 4.55%
